Data: the supplement of paper PMC10681739

Assays:
[1] = biological target: T1, ETS1 (UniProt P14921); assay: ETS1 binding intensity (PBM fluorescence), ETS1 alone (arbitrary fluorescence units); higher = stronger binding; conditions: ETS1 concentration 1 nM; RUNX1 concentration 0 nM
T1 sequence: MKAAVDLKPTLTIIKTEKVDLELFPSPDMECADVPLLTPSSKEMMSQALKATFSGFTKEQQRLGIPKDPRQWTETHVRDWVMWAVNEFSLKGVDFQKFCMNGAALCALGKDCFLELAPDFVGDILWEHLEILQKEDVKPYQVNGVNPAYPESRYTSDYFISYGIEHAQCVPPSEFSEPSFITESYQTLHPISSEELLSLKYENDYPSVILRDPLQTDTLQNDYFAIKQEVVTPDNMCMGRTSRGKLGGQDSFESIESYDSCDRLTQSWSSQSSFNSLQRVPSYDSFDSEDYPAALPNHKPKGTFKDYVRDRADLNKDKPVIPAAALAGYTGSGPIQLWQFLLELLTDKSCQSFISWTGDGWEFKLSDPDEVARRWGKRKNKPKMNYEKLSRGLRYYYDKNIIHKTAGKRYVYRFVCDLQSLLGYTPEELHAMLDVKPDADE

[2] = biological target: RUNX1 (UniProt Q01196); assay: RUNX1 binding intensity (PBM fluorescence), RUNX1 alone (arbitrary fluorescence units); higher = stronger binding; conditions: RUNX1 concentration 2 nM; ETS1 concentration 0 nM
Procedure: (§1)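 Cooperative gcPBM on 36-bp genomic probes with neighbouring ETS1 and RUNX1 sites. Recombinant human RUNX1 (2 nM) was incubated alone or with ETS1 (25 nM) and detected with anti-RUNX1 antibody plus Alexa488 secondary. Values are medians over 4 replicate spots; the RUNX1+ETS1 data were normalised to the RUNX1-only data. The probes sit in constant array flanks that are not printed.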

[3] = biological target: T1, ETS1; assay: ETS1 binding intensity (PBM fluorescence) in presence of RUNX1, normalised to ETS1-only experiment (arbitrary fluorescence units); higher = stronger binding; conditions: ETS1 concentration 1 nM; RUNX1 concentration 25 nM
[4] = biological target: RUNX1 (UniProt Q01196); assay: RUNX1 binding intensity (PBM fluorescence) in presence of ETS1, normalised to RUNX1-only experiment (arbitrary fluorescence units); higher = stronger binding; conditions: RUNX1 concentration 2 nM; ETS1 concentration 25 nM
Procedure: as §1
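For RUNX1 binding intensity (PBM fluorescence) in presence of ETS1, normalised to RUNX1-only experiment in this document: Full-length recombinant human ETS1 or RUNX1 bound to double-stranded 36-bp genomic probes on microarrays, detected by protein-specific primary antibody and Alexa488 secondary, spot fluorescence as median of four replicate spots.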
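For RUNX1 binding intensity (PBM fluorescence), RUNX1 alone in this document: Full-length recombinant human RUNX1 bound to double-stranded 36-bp genomic probes on a high-density microarray, scored as Alexa488 fluorescence per spot via anti-RUNX1 antibody, median of four replicate spots.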

Chain of RUNX1 (Q01196 whole entry): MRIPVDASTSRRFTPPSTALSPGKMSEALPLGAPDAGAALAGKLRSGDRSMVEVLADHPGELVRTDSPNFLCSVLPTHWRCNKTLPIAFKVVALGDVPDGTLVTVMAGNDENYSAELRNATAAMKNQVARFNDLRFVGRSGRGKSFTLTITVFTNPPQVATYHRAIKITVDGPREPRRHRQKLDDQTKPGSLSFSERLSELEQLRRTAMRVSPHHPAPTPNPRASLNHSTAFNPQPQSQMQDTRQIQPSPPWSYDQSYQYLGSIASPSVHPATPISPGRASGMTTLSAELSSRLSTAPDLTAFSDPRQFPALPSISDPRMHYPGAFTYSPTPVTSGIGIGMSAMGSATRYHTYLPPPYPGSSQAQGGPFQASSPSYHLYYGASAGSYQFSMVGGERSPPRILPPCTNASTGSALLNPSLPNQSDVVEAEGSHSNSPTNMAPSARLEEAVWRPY

Sequence	ETS1 binding intensity [1]	RUNX1 binding intensity [2]	ETS1 binding intensity [3]	RUNX1 binding intensity [4]
TTAGATGTGCCTACATCCTGACCTCAAAAACCTCTG	561	791	767	957
CCAGCTACACAGGATGCTGCGGTGGGCGGAATGCTC	2160	801	9170	1970
GCTTACACTTCCTCCCTGAACCCCTGCGGTTTCACA	511	4160	1960	10200
TAAATGTTTCCTAAAAGCTCTTTCATAAACCACAGT	390	970	669	884
